From PubChem BioAssay AID1159580 (chemical genetic matrix, 2015)
Where “and” joins values, the source holds several entries; their conditions need not be identical. Equal entries are not always repeated. Hit rate of the full screen: of about 5,500 compounds, about 2,000 (36%) were called active. Inconclusive results (about 18%) are left out. Cut-off read from the data, not from the text of the source: active = normalized growth mostly below about 0.91 (no sharp cut-off); inconclusive = no clear call, values can overlap the other calls; inactive = mostly above about 0.92. The list shows a part of the results.

Experiment: chemical genetic growth profiling, strain panel (AID 1159580);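 note: tested at 20 µM; growth read once vehicle control cultures reached saturation at 30 °C; 1 = growth at the plate median or of vehicle wells; lower values mean less growth of the strain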
Details: growth OD

Measured: normalized growth

NC(Cc1ccc(Cl)cc1)C(=O)O (centres undefined)
inactive: S. cerevisiae deletion strains, locus YJR075W, strain HOC1, hits give low values 0.999 and 1.06 | S. cerevisiae deletion strains, locus YKL009W, strain mrt4, hits give low values 1.03 | S. cerevisiae deletion strains, locus YKL068W, hits give low values 0.994 | S. cerevisiae deletion strains, locus YKL085W, strain MDH1 (second series), hits give low values 0.994 | S. cerevisiae deletion strains, locus YKL085W, strain MDH1, hits give low values 0.994 | S. cerevisiae deletion strains, locus YKL160W, strain elf1, hits give low values 0.996 | S. cerevisiae deletion strains, locus YKL190W, strain CNB1, hits give low values 0.991 | S. cerevisiae deletion strains, locus YKR001C, strain vps1, hits give low values 1.02 | S. cerevisiae deletion strains, locus YKR026C, strain gcn3, hits give low values 1 | S. cerevisiae deletion strains, locus YKR091W, strain srl3, hits give low values 0.993 | S. cerevisiae deletion strains, locus YLL001W, strain dnm1, hits give low values 0.984 | S. cerevisiae deletion strains, locus YLL026W, hits give low values 0.999 | S. cerevisiae deletion strains, locus YLL041C, strain sdh2, hits give low values 1 | S. cerevisiae deletion strains, locus YLR027C, strain aat2, hits give low values 0.999 | S. cerevisiae deletion strains, locus YLR039C, strain RIC1, hits give low values 0.994 | S. cerevisiae deletion strains, locus YLR058C, strain SHM2, hits give low values 0.981 | S. cerevisiae deletion strains, locus YLR102C, strain apc9, hits give low values 0.998 | S. cerevisiae deletion strains, locus YLR113W, strain HOG1, hits give low values 0.971 | S. cerevisiae deletion strains, locus YLR221C, strain rsa3, hits give low values 0.996 | S. cerevisiae deletion strains, locus YLR258W, strain gsy2, hits give low values 0.988 | S. cerevisiae deletion strains, locus YLR262C, strain YPT6 (second series), hits give low values 1.02 | S. cerevisiae deletion strains, locus YLR262C, strain YPT6, hits give low values 0.955 | S. cerevisiae deletion strains, locus YLR268W, strain sec22, hits give low values 1 | S. cerevisiae deletion strains, locus YLR320W, strain mms22, hits give low values 0.996 | S. cerevisiae deletion strains, locus YLR330W, strain CHS5, hits give low values 0.992 | S. cerevisiae deletion strains, locus YLR342W, strain FKS1 (second series), hits give low values 1.02 | S. cerevisiae deletion strains, locus YLR342W, strain FKS1, hits give low values 0.999 | S. cerevisiae deletion strains, locus YLR357W, strain rsc2, hits give low values 0.977 | S. cerevisiae deletion strains, locus YLR370C, strain arc18, hits give low values 1 | S. cerevisiae deletion strains, locus YLR371W, strain rom2, hits give low values 0.993 | S. cerevisiae deletion strains, locus YLR384C, strain iki3, hits give low values 0.986 | S. cerevisiae deletion strains, locus YLR418C, strain cdc73, hits give low values 1.04 | S. cerevisiae deletion strains, locus YML016C, strain PPZ1, hits give low values 0.986 | S. cerevisiae deletion strains, locus YML032C, strain rad52, hits give low values 0.983 | S. cerevisiae deletion strains, locus YML120C, strain ndi1, hits give low values 0.993 | S. cerevisiae deletion strains, locus YML124C, strain tub3, hits give low values 0.998 | S. cerevisiae deletion strains, locus YMR058W, strain fet3, hits give low values 1.02 | S. cerevisiae deletion strains, locus YMR078C, strain ctf18, hits give low values 0.992 | S. cerevisiae deletion strains, locus YMR125W, strain sto1, hits give low values 0.993 | S. cerevisiae deletion strains, locus YMR129W, hits give low values 0.995 | S. cerevisiae deletion strains, locus YMR205C, strain PFK2, hits give low values 0.991 | S. cerevisiae deletion strains, locus YMR223W, strain ubp8, hits give low values 1.01 | S. cerevisiae deletion strains, locus YMR231W, strain pep5, hits give low values 0.993 | S. cerevisiae deletion strains, locus YMR263W, strain SAP30, hits give low values 0.991 and 0.983 | S. cerevisiae deletion strains, locus YMR307W, strain GAS1, hits give low values 1.06 | S. cerevisiae deletion strains, locus YNL067W, strain RPL9B, hits give low values 0.986 | S. cerevisiae deletion strains, locus YNL071W, strain lat1, hits give low values 1 | S. cerevisiae deletion strains, locus YNL128W, strain TEP1, hits give low values 0.976 | S. cerevisiae deletion strains, locus YNL153C, strain GIM3, hits give low values 0.983 and 1.07 | S. cerevisiae deletion strains, locus YNL175C, strain NOP13, hits give low values 0.986 | S. cerevisiae deletion strains, locus YNL183C, strain NPR1, hits give low values 0.891 | S. cerevisiae deletion strains, locus YNL209W, strain ssb2, hits give low values 1 | S. cerevisiae deletion strains, locus YNL224C, strain SQS1, hits give low values 1.01 | S. cerevisiae deletion strains, locus YNL233W, strain BNI4, hits give low values 0.991 | S. cerevisiae deletion strains, locus YNL248C, strain rpa49, hits give low values 1.01 | S. cerevisiae deletion strains, locus YNL250W, strain rad50, hits give low values 0.988 | S. cerevisiae deletion strains, locus YNL271C, strain bni1, hits give low values 1 | S. cerevisiae deletion strains, locus YNL298W, strain CLA4, hits give low values 0.985 | S. cerevisiae deletion strains, locus YNL307C, strain MCK1, hits give low values 1.01 | S. cerevisiae deletion strains, locus YNL322C, strain KRE1 (second series), hits give low values 0.983 | S. cerevisiae deletion strains, locus YNL322C, strain KRE1, hits give low values 0.989 | S. cerevisiae deletion strains, locus YNR049C, strain mso1, hits give low values 1 | S. cerevisiae deletion strains, locus YNR052C, strain pop2, hits give low values 0.986 | S. cerevisiae deletion strains, locus YOL006C, strain TOP1, hits give low values 0.991 | S. cerevisiae deletion strains, locus YOL012C, strain htz1 1.95 | S. cerevisiae deletion strains, locus YOL147C, strain pex11, hits give low values 1.01 | S. cerevisiae deletion strains, locus YOR001W, strain rrp6, hits give low values 1 | S. cerevisiae deletion strains, locus YOR061W, strain CKA2, hits give low values 0.97 | S. cerevisiae deletion strains, locus YOR069W, strain VPS5, hits give low values 0.997 | S. cerevisiae deletion strains, locus YOR070C, strain gyp1, hits give low values 0.988 | S. cerevisiae deletion strains, locus YOR080W, strain dia2, hits give low values 0.992 | S. cerevisiae deletion strains, locus YOR083W, strain WHI5, hits give low values 1.02 | S. cerevisiae deletion strains, locus YOR106W, strain vam3, hits give low values 0.987 | S. cerevisiae deletion strains, locus YOR136W, strain idh2, hits give low values 0.995 | S. cerevisiae deletion strains, locus YOR144C, strain elg1, hits give low values 1 | S. cerevisiae deletion strains, locus YOR184W, strain ser1, hits give low values 1 | S. cerevisiae deletion strains, locus YOR231W, strain MKK1, hits give low values 0.991 | S. cerevisiae deletion strains, locus YOR265W, strain rbl2, hits give low values 0.986 | S. cerevisiae deletion strains, locus YOR270C, strain vph1, hits give low values 1.02 | S. cerevisiae deletion strains, locus YOR290C, strain snf2, hits give low values 0.965 | S. cerevisiae deletion strains, locus YOR316C, strain cot1, hits give low values 0.993 | S. cerevisiae deletion strains, locus YPL051W, strain arl3, hits give low values 0.992 | S. cerevisiae deletion strains, locus YPL055C, strain LGE1, hits give low values 0.976 | S. cerevisiae deletion strains, locus YPL078C, strain atp4, hits give low values 1 | S. cerevisiae deletion strains, locus YPL106C, strain sse1, hits give low values 0.97 | S. cerevisiae deletion strains, locus YPL240C, strain hsp82, hits give low values 1 | S. cerevisiae deletion strains, locus YPL241C, strain CIN2, hits give low values 0.995 and 1.01 | S. cerevisiae deletion strains, locus YPL256C, strain CLN2, hits give low values 0.969 | S. cerevisiae deletion strains, locus YPR119W, strain clb2, hits give low values 0.993 | S. cerevisiae deletion strains, locus YPR141C, strain kar3, hits give low values 0.992 | S. cerevisiae deletion strains, locus YPR163C, strain tif3, hits give low values 1 | S. cerevisiae deletion strains, locus YPR167C, strain met16, hits give low values 0.996 | S. cerevisiae deletion strains, strain wtn01, hits give low values 0.99 | S. cerevisiae strains, strain wild type, hits give low values 0.998
